Experiment [1] concerns the target Thyrotropin receptor (Homo sapiens) (UniProt P16473). As to the kind of experiment: qHTS assay to identify small molecule antagonists of the thyroid stimulating hormone receptor (TSHR) signaling pathway (AID 1259385; calls by dose curve; also: nearly all actives have a fitted effect of over 20% in size). In outline: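 TSHR-HEK293 cells were plated and held 18 h at 37C/5% CO2, then given compound plus Ro20-1724 and stimulated with TSH at 1.5 ng/mL final. After 30 min at room temperature, cAMP was detected with cAMP-d2/anti-cAMP-cryptate (1 h) by fluorescence.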

A short description of experiment [2]: qHTS assay to identify small molecule agonists of the estrogen receptor alpha (ER-alpha) signaling pathway in the presence of an antagonist - cell viability counter screen (AID 1259386).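 Also: series mostly up to about 92 µM; cells exposed to compounds for 22 h at 37 °C before the viability read; nearly all actives have a fitted effect of over 30% in size.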 In outline: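 ICI-182,780 at 10.0nM final accompanies the compound titration (15 concentrations, 22hr, 37C) on VM7Luc4E2 cells. The CellTiter-Fluor fluorescence readout runs in the same wells as the luciferase assay.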
A general note: In qHTS, concentration-response curves come from the screen itself.

Experiment [3] addresses Progesterone receptor (Homo sapiens) (UniProt P06401). As to the kind of experiment: qHTS assay to identify small molecule agonists of the progesterone receptor (PR) signaling pathway (AID 1346784; calls by dose curve; also: nearly all actives have a fitted effect of over 30% in size; also: potency is read from the fitted curve at half-maximal effect). In outline:
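Cells (PR-UAS-bla HEK 293T, GripTite) were plated in assay medium containing 2% charcoal-stripped FBS and incubated 6 hr. Test compounds in DMSO were added for 16 hr at 37C. FRET substrate was then loaded for 2 hr at room temperature before fluorescence reading.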

Experiment [4] has the same target. Put plainly: qHTS assay to identify small molecule antagonists of the progesterone receptor (PR) signaling pathway (AID 1346795; active = well fitted inhibition curve with a large enough effect in the signal ratio in the repeat runs, not every such curve was filed as active; the % refers to the signal ratio; also: potency is read from the fitted curve at half-maximal effect). In outline:
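Antagonist mode: compounds tested against 1 nM (final) promegestone stimulation in HEK293T cells expressing PR-UAS-bla reporter, 16 hr at 37C, 5% CO2; beta-lactamase activity detected via B/G FRET substrate after 2 hr at room temperature.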

Experiment [5] can be described thus: qHTS assay to identify small molecule antagonists of the progesterone receptor (PR) signaling pathway - cell viability counter screen (AID 1346798). Also: series mostly up to about 92 µM; nearly all actives have a fitted effect of over 50% in size. An outline of the steps: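 Counter screen for cytotoxicity: viability of PR-UAS-bla HEK293T cells was measured with CellTiter-Glo luminescence following 16 hr compound exposure in the presence of R5020.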
Experiment [6] in a line: qHTS assay to identify small molecule agonists of the progesterone receptor (PR) signaling pathway - cell viability counter screen (AID 1346799; calls by dose curve; also: nearly all actives have a fitted effect of over 45% in size). In outline: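 Cells (PR-UAS-bla HEK293T) are plated at 3,000/well in 2% charcoal-stripped FBS medium, rested 6 hr, dosed and incubated 16 hr at 37C. CellTiter-Glo is then added and luminescence measured after 30 min at room temperature.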

Experiment [7] can be described thus: qHTS assay to identify small molecule antagonists of the TGF-beta/Smad signaling pathway - cell viability counter screen (AID 1346824). Also: nearly all actives have a fitted effect of over 50% in size. In outline: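 SBE-bla HEK 293T cells were plated overnight at 37 C, then given compounds in DMSO plus TGF-beta1 (added as 0.25 ng/mL solution) for 5 hr. After the bla read, CellTiter-Glo was added to the same wells and luminescence read after 30 min at room temperature.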

Experiment [8] can be described thus: qHTS assay to identify small molecule agonists of the TGF-beta/Smad signaling pathway - cell viability counter screen (AID 1346829). Also: top concentration of the series differs between compounds; nearly all actives have a fitted effect of over 45% in size. An outline of the steps:
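Tox21 qHTS format: SBE-bla HEK 293T cells treated with DMSO-dissolved compounds for 5 hr; CellTiter-Glo luminescence after 30 min at room temperature.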

In experiment [9] the target is Thyrotropin-releasing hormone receptor (Homo sapiens) (UniProt P34981). As to the kind of experiment: qHTS assay to identify small molecule antagonists of the thyrotropin-releasing hormone receptor (TRHR) signaling pathway (AID 1346877; active = well fitted inhibition curve with a large enough effect in the repeat runs, not every such curve was filed as active; also: series mostly up to about 51 µM). An outline of the steps: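 Screening used HEK293 cells engineered with TRHR, with a brief 5 min room-temperature compound exposure preceding addition of TRH to 1 nM. The read-out was kinetic calcium-dye fluorescence, concentration-response from 15 doses in triplicate.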

Experiment [10] can be described thus: qHTS assay to identify small molecule agonists of the TGF-beta/Smad signaling pathway (AID 1346859; active = well fitted activation curve with a large enough effect in the signal ratio in the repeat runs, not every such curve was filed as active; the % refers to the signal ratio; also: series mostly up to about 77 µM). An outline of the steps: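 Reporter line: HEK 293T with stably integrated SBE-controlled beta-lactamase. Compound exposure lasts 5 hr at 37 C and 5% CO2; substrate loading follows for 2 hr at room temperature, with emission read at 460 and 530 nm.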

In PubChem BioAssay (Tox21) one finds outcome and Potency data, which are given here for 29 compounds.

Results filed as inconclusive are left out. Active and inactive are the calls of the source. Unless noted, calls follow the shape of the dose curve; as a rule, active = well fitted curve in the direction sought with a large enough effect in the repeat runs; inconclusive = weak or mixed curves; inactive = no such curve, though single readings can be large; an effect the other way counts as inactive or inconclusive.

Thyrotropin receptor (Homo sapiens), sequence (P16473 whole entry, looked up): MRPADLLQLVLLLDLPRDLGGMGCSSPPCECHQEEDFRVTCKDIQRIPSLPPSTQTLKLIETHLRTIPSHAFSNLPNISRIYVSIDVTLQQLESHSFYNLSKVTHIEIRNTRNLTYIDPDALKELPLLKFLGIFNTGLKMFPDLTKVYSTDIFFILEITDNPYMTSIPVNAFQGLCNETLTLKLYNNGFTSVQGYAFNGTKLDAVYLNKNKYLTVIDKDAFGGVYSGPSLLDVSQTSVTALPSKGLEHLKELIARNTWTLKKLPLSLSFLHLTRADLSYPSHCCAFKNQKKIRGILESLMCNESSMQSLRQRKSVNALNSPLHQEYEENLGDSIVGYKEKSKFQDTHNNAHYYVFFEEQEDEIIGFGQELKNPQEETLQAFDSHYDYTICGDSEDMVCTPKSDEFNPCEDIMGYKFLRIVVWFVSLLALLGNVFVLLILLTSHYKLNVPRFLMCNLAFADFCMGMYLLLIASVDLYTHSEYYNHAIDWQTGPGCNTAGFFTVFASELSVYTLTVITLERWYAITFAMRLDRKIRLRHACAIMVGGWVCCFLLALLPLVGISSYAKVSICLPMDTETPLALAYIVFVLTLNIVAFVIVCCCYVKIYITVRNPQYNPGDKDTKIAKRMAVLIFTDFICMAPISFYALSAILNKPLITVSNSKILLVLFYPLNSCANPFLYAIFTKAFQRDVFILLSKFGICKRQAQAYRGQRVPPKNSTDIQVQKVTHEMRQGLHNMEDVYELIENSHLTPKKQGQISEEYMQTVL
Progesterone receptor (Homo sapiens), sequence (P06401 whole entry, looked up): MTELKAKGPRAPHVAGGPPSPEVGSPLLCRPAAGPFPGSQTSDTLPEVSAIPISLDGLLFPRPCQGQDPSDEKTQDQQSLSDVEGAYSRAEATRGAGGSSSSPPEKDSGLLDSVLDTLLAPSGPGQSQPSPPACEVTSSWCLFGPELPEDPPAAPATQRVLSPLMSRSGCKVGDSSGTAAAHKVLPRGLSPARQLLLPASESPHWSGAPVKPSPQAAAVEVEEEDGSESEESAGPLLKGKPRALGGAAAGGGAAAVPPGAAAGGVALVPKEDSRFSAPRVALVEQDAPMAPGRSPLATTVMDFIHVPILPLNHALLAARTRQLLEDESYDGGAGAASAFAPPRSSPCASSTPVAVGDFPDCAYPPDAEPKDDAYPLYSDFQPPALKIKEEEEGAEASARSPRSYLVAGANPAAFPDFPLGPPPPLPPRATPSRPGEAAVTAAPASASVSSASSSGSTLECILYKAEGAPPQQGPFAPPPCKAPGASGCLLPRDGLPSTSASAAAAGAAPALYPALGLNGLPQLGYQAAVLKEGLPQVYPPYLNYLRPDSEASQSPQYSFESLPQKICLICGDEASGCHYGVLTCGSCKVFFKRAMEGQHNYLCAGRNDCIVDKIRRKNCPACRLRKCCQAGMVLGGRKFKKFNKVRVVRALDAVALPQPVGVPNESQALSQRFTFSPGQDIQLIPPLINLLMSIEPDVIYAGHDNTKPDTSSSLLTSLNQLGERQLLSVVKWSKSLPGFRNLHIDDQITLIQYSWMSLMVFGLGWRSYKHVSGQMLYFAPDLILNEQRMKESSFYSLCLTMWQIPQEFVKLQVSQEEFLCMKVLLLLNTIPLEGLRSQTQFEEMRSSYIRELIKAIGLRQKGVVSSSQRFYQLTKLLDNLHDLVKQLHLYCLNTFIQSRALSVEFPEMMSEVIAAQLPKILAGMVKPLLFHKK
Thyrotropin-releasing hormone receptor (Homo sapiens), sequence (P34981 whole entry, looked up): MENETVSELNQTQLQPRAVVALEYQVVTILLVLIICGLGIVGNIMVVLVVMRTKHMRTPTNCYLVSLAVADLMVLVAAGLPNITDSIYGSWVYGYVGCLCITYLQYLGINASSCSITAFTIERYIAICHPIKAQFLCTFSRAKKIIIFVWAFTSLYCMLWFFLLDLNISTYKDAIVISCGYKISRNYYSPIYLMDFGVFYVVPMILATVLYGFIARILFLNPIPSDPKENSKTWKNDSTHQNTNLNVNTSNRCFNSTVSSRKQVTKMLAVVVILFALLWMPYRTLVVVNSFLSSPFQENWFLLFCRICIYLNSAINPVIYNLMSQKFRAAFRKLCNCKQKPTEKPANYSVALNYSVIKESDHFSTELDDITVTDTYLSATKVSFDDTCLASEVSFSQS

As to `C=CCCCCCCCCC(=O)O`, the call in experiment [1], in experiment [5], in experiment [6], in [7], in [8] and in experiment [9] was inactive. The Potency entry in experiment [2], in experiment [3] and in experiment [4] was “inactive” in each case.

`CCCCCCCCCCCC(=O)OC`: the compound was classed as inactive in [1], in [5], in [6], in experiment [7], in experiment [8] and in experiment [9]. Moreover, the Potency result in experiment [2], in experiment [3] and in [4] was “inactive” in each case.

Turning to `CC1(C)S[C@@H]2[C@H](NC(=O)COc3ccccc3)C(=O)N2[C@H]1C(=O)O`, the result in experiment [1], in experiment [5], in experiment [6], in [7], in experiment [8] and in experiment [9] was inactive. Moreover, the Potency result in experiment [2], in [3] and in [4] was “inactive” in each case.

Consider `CC(C)=CCl`, for which the result in [1], in [5], in experiment [6] and in experiment [8] was inactive. Moreover, the Potency result in experiment [2], in experiment [3] and in experiment [4] was “inactive” throughout.

In the case of `CC(=O)OCc1ccccc1`, the compound was classed as inactive in experiment [1], in [5], in experiment [6], in experiment [7], in experiment [8] and in [9]. Moreover, the Potency result in experiment [2], in [3] and in [4] was “inactive” throughout.

On to `CCOCC(=O)O`, for which the compound was called inactive in experiment [1], in experiment [5], in [6], in [8] and in experiment [10]. Also, the Potency result in [2], in experiment [3] and in experiment [4] was “inactive” in each case.

In the case of `CC(=O)CC(C)(C)O`, the compound was classed as inactive in experiment [1], in [5], in experiment [6], in [8], in [10] and in experiment [9]. The Potency entry in experiment [2], in [3] and in experiment [4] was “inactive” in each case.

For `C[Si]1(C)O[Si](C)(C)O[Si](C)(C)O[Si](C)(C)O1`, the compound was called inactive in experiment [1], in experiment [5], in [6], in experiment [7], in experiment [8] and in experiment [9]. Also, the Potency entry in experiment [2], in experiment [3] and in experiment [4] was “inactive” each time.

As to `C=C(C)CNCC`, the compound was classed as inactive in [1], in experiment [5], in [6], in experiment [7], in [8] and in [10]. Besides, in [9], the compound was classed as inactive. In addition, the Potency result in [2], in experiment [3] and in experiment [4] was “inactive” in each case.

Turning to `Clc1ccccn1`, the call in [1], in experiment [5], in [6], in [7], in [8] and in [10] was inactive. Besides, in [9], the compound was called inactive. In addition, the Potency result in experiment [2], in experiment [3] and in experiment [4] was “inactive” each time.

`O=C(O)c1ccc(C(=O)O)c(C(=O)O)c1`: the outcome in [1], in experiment [5], in [6], in experiment [8], in experiment [10] and in experiment [9] was inactive. Further, the Potency result in experiment [2], in experiment [3] and in [4] was “inactive” each time.

On to `CCNc1cccc(C)c1`, for which the compound was classed as inactive in experiment [1], in experiment [5], in experiment [6] and in [8]. Also, the Potency result in experiment [2], in experiment [3] and in experiment [4] was “inactive” each time.

On to `CC(CCl)OP(=O)(OC(C)CCl)OC(C)CCl` (centres undefined), for which the compound was called inactive in [1], in [5], in experiment [6], in experiment [7], in experiment [8] and in [10]. Besides, the result in experiment [9] was inactive. Also, the Potency entry in experiment [2] and in experiment [3] was “inactive” each time. Further, in experiment [4], the Potency is 54.6 µM (active).

In the case of `CN(C)CCOC(=O)COc1ccc(Cl)cc1`, the compound was classed as inactive in [1], in [5], in experiment [6], in experiment [7], in experiment [8] and in experiment [10]. Besides, the compound was classed as inactive in experiment [9]. The Potency entry in experiment [2], in [3] and in [4] was “inactive” each time.

For `CC(C)CC(=O)CC(C)CC(C)C` (centres undefined), the call in [1], in [5], in experiment [6], in experiment [7], in [8] and in experiment [9] was inactive. Further, the Potency entry in experiment [2], in experiment [3] and in experiment [4] was “inactive” in each case.

As for `CC(=O)OCCOC(C)=O`, the outcome in [1], in [5], in [6], in [7], in [8] and in [9] was inactive. In addition, the Potency entry in experiment [2], in experiment [3] and in [4] was “inactive” each time.

Regarding `CCO[Si](CCCN)(OCC)OCC`, the outcome in experiment [1], in experiment [5], in [6], in [7], in experiment [8] and in [9] was inactive. Further, the Potency result in experiment [2], in experiment [3] and in experiment [4] was “inactive” each time.

With `CCCCCCO`, the compound was called inactive in experiment [1], in experiment [5], in experiment [6], in experiment [7], in experiment [8] and in experiment [9]. In addition, the Potency entry in [2], in experiment [3] and in [4] was “inactive” in each case.

With `CCCCCCCCCCO`, the compound was classed as inactive in experiment [1], in experiment [5], in experiment [6], in experiment [8], in experiment [10] and in experiment [9]. Besides, the Potency entry in [2], in [3] and in [4] was “inactive” throughout.

`CC(C)OC(=O)COc1ccc(Cl)cc1Cl`: the compound was classed as inactive in experiment [1], in experiment [5], in experiment [6], in [8] and in [10]. For the same compound, the Potency result in experiment [2], in experiment [3] and in experiment [4] was “inactive” in each case.

With `COc1ccc(C)cc1N`, the outcome in experiment [1], in experiment [5], in experiment [6], in experiment [7], in experiment [8] and in experiment [9] was inactive. In addition, the Potency entry in [2], in experiment [3] and in experiment [4] was “inactive” throughout.

In the case of `O=C(O)CCCCCCCCC(=O)O`, the outcome in experiment [1], in [5], in [6], in [7], in experiment [8] and in experiment [9] was inactive. Moreover, the Potency result in [2], in experiment [3] and in experiment [4] was “inactive” each time.

`O=C(O)Cn1c(=O)n(Cc2ccc(Br)cc2F)c(=O)c2ccc(Cl)cc21`: the result in experiment [1], in [5], in [6], in experiment [7], in experiment [8] and in experiment [9] was inactive. Further, the Potency entry in experiment [2], in experiment [3] and in [4] was “inactive” in each case.

Take `NCCNCCN`: the Potency result in experiment [2], in [3] and in experiment [4] was “inactive” in each case. Also, the outcome in experiment [5], in experiment [6], in experiment [8], in experiment [10] and in [9] was inactive.

Turning to `COc1ccc([N+](=O)[O-])cc1N`, the Potency result in [3] and in experiment [4] was “inactive” throughout. The result in [5], in experiment [6], in experiment [7], in experiment [8] and in experiment [10] was inactive.

As for `Cc1ccc(C(C)C)c(O)c1`, the Potency entry in experiment [2], in [3] and in experiment [4] was “inactive” throughout. The result in experiment [5], in experiment [6], in [7], in [8], in experiment [10] and in experiment [9] was inactive.

For the compound `O=C1C(c2[nH]c3ccccc3c2O)=Nc2ccccc21`, the compound was called inactive in experiment [1], in [5], in experiment [6], in experiment [8] and in experiment [9]. The Potency entry in [2], in [3] and in [4] was “inactive” in each case.

Turning to `CN(C)c1ccc(Cc2ccc(N(C)C)cc2)cc1`, the result in [1], in experiment [5], in experiment [7], in experiment [8], in [10] and in experiment [9] was inactive. For the same compound, the Potency entry in experiment [2], in [3] and in [4] was “inactive” in each case.

For the compound `C[C@]12CCC(=O)C=C1CC[C@@H]1[C@@H]2[C@@H](O)C[C@@]2(C)[C@H]1CC[C@]2(O)C(=O)CO`, the result in experiment [1], in experiment [5], in experiment [6], in [8], in experiment [10] and in experiment [9] was inactive. In addition, the Potency result in experiment [2] was “inactive”. In addition, the Potency in experiment [3] is 30.9 µM (active).
